{"source": "ChEMBL document CHEMBL3988442", "about": "“University of Dundee, Small-Polar-MMV Screening Library” (2021)"}
{"target": "Chromo domain-containing protein 1 (Saccharomyces cerevisiae (strain ATCC 204508 / S288c) (Baker's yeast)) (UniProt P32657)", "sequence (P32657 whole entry, the tested form may be a part)": "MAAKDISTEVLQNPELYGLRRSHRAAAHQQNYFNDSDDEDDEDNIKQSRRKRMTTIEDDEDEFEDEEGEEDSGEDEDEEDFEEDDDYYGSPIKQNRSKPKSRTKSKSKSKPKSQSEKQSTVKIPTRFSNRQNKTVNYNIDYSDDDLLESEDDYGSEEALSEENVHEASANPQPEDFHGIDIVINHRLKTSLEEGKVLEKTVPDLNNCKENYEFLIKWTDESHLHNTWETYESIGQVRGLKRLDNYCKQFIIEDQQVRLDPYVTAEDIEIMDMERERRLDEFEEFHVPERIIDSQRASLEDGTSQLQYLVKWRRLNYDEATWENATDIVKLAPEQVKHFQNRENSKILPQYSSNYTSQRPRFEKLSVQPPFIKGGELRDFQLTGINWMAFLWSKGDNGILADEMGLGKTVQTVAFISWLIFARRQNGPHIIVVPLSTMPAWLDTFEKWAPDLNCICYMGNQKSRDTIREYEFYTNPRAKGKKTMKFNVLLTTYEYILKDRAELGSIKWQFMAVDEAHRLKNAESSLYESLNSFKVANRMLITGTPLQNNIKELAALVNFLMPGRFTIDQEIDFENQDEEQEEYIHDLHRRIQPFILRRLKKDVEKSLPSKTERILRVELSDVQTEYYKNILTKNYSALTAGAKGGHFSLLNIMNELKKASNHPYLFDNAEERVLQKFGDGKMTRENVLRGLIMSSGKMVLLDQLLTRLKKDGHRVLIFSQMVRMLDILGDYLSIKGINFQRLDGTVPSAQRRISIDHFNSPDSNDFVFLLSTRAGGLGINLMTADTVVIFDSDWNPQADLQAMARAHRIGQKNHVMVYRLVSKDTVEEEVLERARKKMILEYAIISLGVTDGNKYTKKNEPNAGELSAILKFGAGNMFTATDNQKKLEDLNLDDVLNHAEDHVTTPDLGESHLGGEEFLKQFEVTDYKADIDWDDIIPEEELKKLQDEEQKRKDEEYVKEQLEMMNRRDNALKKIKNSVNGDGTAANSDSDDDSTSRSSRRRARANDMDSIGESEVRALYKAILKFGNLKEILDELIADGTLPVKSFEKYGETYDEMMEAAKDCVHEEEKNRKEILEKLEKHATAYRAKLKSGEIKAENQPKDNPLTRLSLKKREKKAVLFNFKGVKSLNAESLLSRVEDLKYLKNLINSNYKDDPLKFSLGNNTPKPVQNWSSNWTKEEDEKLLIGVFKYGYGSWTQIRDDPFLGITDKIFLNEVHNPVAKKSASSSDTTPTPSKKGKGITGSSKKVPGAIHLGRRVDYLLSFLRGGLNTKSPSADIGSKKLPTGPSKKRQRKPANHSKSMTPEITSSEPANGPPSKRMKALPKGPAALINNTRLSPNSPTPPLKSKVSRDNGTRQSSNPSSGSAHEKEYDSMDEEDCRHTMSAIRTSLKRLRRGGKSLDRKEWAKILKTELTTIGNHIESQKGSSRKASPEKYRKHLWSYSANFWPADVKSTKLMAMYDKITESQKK", "experiment": "ScCHD-1 Enzyme Inhibition Assay", "assay_type": "functional", "parameters": "scale not given: in the data most compounds retested in dose-response had high values", "settings": "30 µM", "units": {"Percent Effect": "%"}}
{"compound": "Cc1cnn(CC2CCCCN2CCC(=O)Nc2cc(C)on2)c1", "note": "(centres undefined)", "Percent Effect": -13.7}
{"compound": "CNS(=O)(=O)Cc1ccc(CNC(=O)Nc2cn[nH]c2)cc1", "Percent Effect": -0.403}
{"compound": "Cc1c(C(=O)NC(CN2CCCC2=O)c2ccccc2)cnn1C", "note": "(centres undefined)", "Percent Effect": -6.11}
{"compound": "O=C(O)c1nnn(-c2ccc(F)c(F)c2)c1-c1ccncc1", "Percent Effect": -1.59}
{"compound": "Cc1ccccc1CCNC(=O)C1CC(=O)N(CC(F)(F)F)C1", "note": "(centres undefined)", "Percent Effect": -11.1}
{"compound": "CC(C)CN1CCCC2(CCN(C(=O)c3cnccn3)C2)C1", "note": "(centres undefined)", "Percent Effect": -5.96}
{"compound": "O=C(NCC(F)(F)F)C1CSCN1S(=O)(=O)c1ccc(F)cc1", "note": "(centres undefined)", "Percent Effect": -28}
{"compound": "CO[C@@H]1CC[C@H]2[C@H]1OCCN2C(=O)C1=CCCC1", "Percent Effect": -6.88}
{"compound": "COCC1CN(Cc2ccc(C)o2)Cc2cn(C)nc21", "note": "(centres undefined)", "Percent Effect": -7.5}
{"compound": "Cc1cc(NC(=O)CCc2ccsc2)n(C)n1", "Percent Effect": -4.62}
{"compound": "O=C(Cc1ccc(O)c(Cl)c1)N1CCCCC1CCn1cccn1", "note": "(centres undefined)", "Percent Effect": -5.17}
{"compound": "Cc1cnn(CC(C)NCc2csc(-c3ccco3)n2)c1", "note": "(centres undefined)", "Percent Effect": -23.7}
{"compound": "CCc1nnc2n1CCN(C(=O)c1ccc3nc(C)c(C)nc3c1)C2", "Percent Effect": -2.97}
{"compound": "Cc1cc(CN(C)C(=O)NC(C)c2nncn2C)no1", "note": "(centres undefined)", "Percent Effect": 72}
{"compound": "COC(=O)CS(=O)(=O)CCC(=O)N1CCCC1c1ccsc1", "note": "(centres undefined)", "Percent Effect": -2.96}
{"compound": "CC(=O)N1CCN(S(=O)(=O)c2ccc(C)c(F)c2)CC1", "Percent Effect": -3.17}
{"compound": "CN(C)C(=O)CN1C[C@@H]2CC[C@H](C1)N(Cc1cc(F)ccc1F)C2", "Percent Effect": -5.68}
{"compound": "Cc1nn(C)c(N(C)C)c1CNCc1cccnc1-n1cncn1", "Percent Effect": -7.57}
{"compound": "Cn1ccnc1CN1CCCCC1Cn1cccn1", "note": "(centres undefined)", "Percent Effect": -20.8}
{"compound": "COc1cc(C(=O)N2CCC(c3n[nH]c(C4CC4)n3)CC2)ccc1C", "Percent Effect": -30.5}
{"compound": "O=C(c1cccnc1)N1C[C@@H]2CC[C@H](C1)N(Cc1cccc(Cl)c1F)C2", "Percent Effect": -3.1}
{"compound": "Cc1cc(-c2cnn(CCNC(=O)c3cccnc3)c2C2CC2)on1", "Percent Effect": 1.21}
{"compound": "N#Cc1ccc(NCCNc2ccc(C(F)(F)F)cn2)nc1", "Percent Effect": 2.5}
{"compound": "Cc1nn(C)c(N(C)C)c1CNCc1cccc(CN(C)C(C)C)c1", "Percent Effect": -8.38}
{"compound": "Cc1nnc(NC(=O)CN(C)CC2CCCN2c2cccnn2)s1", "note": "(centres undefined)", "Percent Effect": 0.656}
{"compound": "Cc1cc(C(=O)NCc2cccnc2OC(C)C)no1", "Percent Effect": -0.257}
{"compound": "OC(CN1CCN(Cc2ccc(F)c(F)c2)CC1)C1CC1", "note": "(centres undefined)", "Percent Effect": -6.1}
{"compound": "Cc1noc(C(C)N2CCN(CCC(=O)N3CCCCC3)CC2)n1", "note": "(centres undefined)", "Percent Effect": -5.47}
{"compound": "CCc1nc2ccccc2c(=O)n1CC1(O)CCN(S(C)(=O)=O)CC1", "Percent Effect": -11.7}
{"compound": "Cn1ccc(CN2CCC(CCc3ccc(O)cc3)CC2)cc1=O", "Percent Effect": -10.1}
{"compound": "CCCNC(=O)N1CCN(Cc2cc(C)no2)CC1", "Percent Effect": -7.68}
{"compound": "Cc1cccc(OCCC(=O)N2CCN(S(=O)(=O)N(C)C)CC2)c1C", "Percent Effect": -13.5}
{"compound": "Cc1nc2n(n1)CC(NCc1cc(Cl)c3c(c1)OCCCO3)CC2", "note": "(centres undefined)", "Percent Effect": -3.53}
{"compound": "COC(=O)N1CCCN(C(=O)NCc2ccc(Cl)s2)CC1", "Percent Effect": -27.7}
{"compound": "Cc1cc(C2CCCN(CCCNS(C)(=O)=O)C2)n[nH]1", "note": "(centres undefined)", "Percent Effect": -0.769}
{"compound": "CC(C)CC(=O)N1CCCn2cnc(CN3CCCC3=O)c2C1", "Percent Effect": -0.173}
{"compound": "O=C(Nc1ccccn1)N(CCO)Cc1ccsc1", "Percent Effect": -3.38}
{"compound": "CCSCCC(=O)Nc1ncn(CC(=O)NCc2ccccc2)n1", "Percent Effect": -2.42}
{"compound": "OCCn1nccc1C1CCN(CCCOc2ccc(F)cc2)CC1", "Percent Effect": -0.509}
